{"source": "PubChem BioAssay (NCI)", "note": "“And” between values parts separate entries of the source, which are not always exact repeats. Identical values can stand only once. This is part of a sample that, as a whole, favours compounds with a hit. Of some 83,000 tested, about 20% had one in any assay.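 Interpretation: 100, growth as untreated; towards 0, rising growth inhibition; 0, no net growth; 0 to -100, cell death. Compounds scoring below 10 were considered active.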 The source made the active and inactive calls."}
{"system": "HL-60(TB) leukemia", "assay": "NCI-60 one-dose screen, 48 h (100 = growth as untreated, 0 = no growth, -100 = all killed)", "details": "10 µM unless noted"}
{"molecule": "Cc1c(-c2nc3ccc(F)cc3c(=O)[nH]2)c2ccccc2n1C", "growth": "4.98% (active)"}
{"molecule": "CCN1CCN(c2cc(C)nc(N(CCCNc3ccnc4cc(Cl)ccc34)Cc3cccs3)n2)CC1", "growth": "-50.3% (active)"}
{"molecule": "ClC/C=C/CSc1ncnc2nc[nH]c12", "growth": "97.9% (inactive) and 95.6% (inactive)"}
{"molecule": "COc1c(N)c2c(c([N+](=O)[O-])c1OC)C(=O)OC2", "growth": "95.3% (inactive)"}
{"molecule": "COc1ccc(-c2cn(-c3cccc(C(=O)/C=C/c4cc(OC)c(OC)c(OC)c4)c3)c(=O)[nH]2)cc1OC", "growth": "66.6% (inactive)"}
{"molecule": "CN1C2CCC1CN(c1cnc(C(=O)Nc3cc(F)cc4cccnc34)cn1)C2", "growth": "5.69% (active)"}
{"molecule": "CCOC(=O)c1nn(C2CCCCO2)c2ccc(NC(=O)CN3CCOCC3)cc12", "note": "(stereo not given)", "growth": "97% (inactive)"}
{"molecule": "CCNC(=O)c1[nH]cc(-c2ccccc2)c1-c1cc(OC)c2c(c1OC)OCO2", "growth": "94.7% (inactive)"}
{"molecule": "O=C1CCc2c(sc3[nH]c(=S)n(-c4ccc(OC(F)(F)F)cc4)c(=O)c23)C1", "growth": "39.7% (inactive)"}
{"molecule": "CC(C)=C1C=C2CC[C@@H]3[C@](C)(CCC[C@@]3(C)C(=O)O)[C@H]2CC1", "growth": "105% (inactive)"}
{"molecule": "O=C1OC(c2ccc(-c3ccccc3)cc2)=C/C1=C/c1cccs1", "growth": "75% (inactive)"}
{"molecule": "O=C(Nc1ncc(Cc2ccc(Cl)c(C(F)(F)F)c2)s1)c1ccc2nnsc2c1", "growth": "42.5% (inactive)"}
{"molecule": "Cc1ccc(N2C(=O)c3cccc4c(N)c(S(=O)(=O)O)cc(c34)C2=O)cc1", "growth": "88.8% (inactive)"}
{"molecule": "COc1ccc(/C=C\\c2cc(OC)c(OC)c(OC)c2)c(NS(=O)(=O)c2ccc(C(C)(C)C)cc2)c1O", "growth": "6.05% (active)"}
{"molecule": "CCN(CC)C(=O)C1CCN(C(=O)c2ccccc2)CC1", "growth": "89.3% (inactive)"}
{"molecule": "COc1cccc(C2CC(c3cc(OC)c(OC)c(OC)c3)=NN2)c1", "note": "(stereo not given)", "growth": "55.1% (inactive)"}
{"molecule": "Cc1cc(NC(=O)NC(=O)c2ccccc2N(C)C)ccc1Oc1ncc(Br)cn1", "growth": "-13.6% (active) and 20.7% (inactive)"}
{"molecule": "Nc1nc2ccc(-c3nc4ccc5[nH]ncc5c4c4c3CCCC4)cc2s1", "growth": "94.7% (inactive)"}
{"molecule": "O=C1/C(=C/c2ccc(Cl)cc2)SC(=S)N1CCc1ccc(O)cc1", "growth": "76.6% (inactive)"}
{"molecule": "CC1CN(Cc2ccco2)C(=S)N(c2ccccc2)C1=O", "note": "(stereo not given)", "growth": "61.3% (inactive)"}
{"molecule": "OCC(O)c1nc2ccc3[nH]ncc3c2c2c1CCCC2", "note": "(stereo not given)", "growth": "-16.9% (active)"}
{"molecule": "CNc1ccc(Cl)cc1S(=O)(=O)c1ccccc1[N+](=O)[O-]", "growth": "65.3% (inactive) and 79.9% (inactive)"}
{"molecule": "Fc1ccc(Nc2nc(NCCNc3ccnc4cc(Cl)ccc34)nc(N3CCOCC3)n2)cc1", "growth": "-6.82% (active)"}
{"molecule": "O=C(NCCc1nccs1)c1cnc2c(S)cccc2c1", "growth": "16.6% (inactive)"}
{"molecule": "O=C(CCl)Nc1ccc2c(c1)C(=O)c1ccccc1C2=O", "growth": "12.7% (inactive)"}
{"molecule": "CN(C)CCCn1c2c(c3cc(-c4cccc(S(N)(=O)=O)c4)ccc3c1=O)C(=O)c1ccccc1-2", "growth": "93.2% (inactive)"}
{"molecule": "CCOC(=O)c1c(SC)nn(-c2cc(=O)[nH]c3ccc(Br)cc23)c1N", "growth": "103% (inactive)"}
{"molecule": "O=c1cc(/C=N\\Nc2nc(-c3ccc(Cl)cc3Cl)cs2)c2cc(Cl)ccc2o1", "growth": "92.3% (inactive)"}
{"molecule": "CCC1=C[C@@H]2CN(C1)Cc1c([nH]c3ccccc13)[C@@](C(=O)OC)(c1cc3c(cc1OC)N(C)[C@H]1[C@@](O)(C(=O)OC)[C@H](OC(C)=O)[C@]4(CC)[C@@H]5C[C@@H]5CN5CC[C@]31[C@@H]54)C2", "growth": "-57.3% (active)"}
{"molecule": "O=C1OC2(c3ccccc31)c1ccc(O)c(O)c1Oc1c2ccc(O)c1O", "growth": "98.6% (inactive) and 117% (inactive)"}
{"molecule": "C=C1C(=O)O[C@H]2[C@H]1CC/C(C(=O)NCCOCCOCC(=O)Nc1ccc(OC)c(C(N)=O)c1O)=C\\CC[C@@]1(C)O[C@@H]21", "growth": "81.3% (inactive)"}
{"molecule": "[2H]c1nc(Nc2ncc3cc(C(=O)N(C)C)n(C4CCCC4)c3n2)c([2H])c([2H])c1N1C([2H])([2H])C([2H])([2H])NC([2H])([2H])C1([2H])[2H]", "growth": "14.6% (inactive)"}
{"molecule": "NNc1ccc2ccccc2c1", "growth": "98.4% (inactive) and 108% (inactive)"}
{"molecule": "CCOC(=O)C1=C(C)N=C2Sc3cc(OC(F)(F)F)ccc3N2[C@H]1c1ccccn1", "growth": "46.9% (inactive)"}
{"molecule": "N#C/C(=C\\c1ccc(-c2ccc(Cl)cc2)o1)C(=O)Nc1ncc(Cc2ccc(Cl)cc2)s1", "growth": "80.1% (inactive)"}
{"molecule": "CC(NNC(=S)N1CCCCCC1)c1ccc2ccccc2n1", "note": "(stereo not given)", "growth": "28.8% (inactive)"}
{"molecule": "COC(=O)c1ccc(C(=O)Nc2ccccc2N)cc1", "growth": "-18.5% (active)"}
{"molecule": "OC(c1ccccn1)C(O)c1ccccn1", "note": "(stereo not given)", "growth": "97.3% (inactive)"}
{"molecule": "COc1ccc2[nH]c(O)c(C(=Nc3ccc(N(C)C(=O)CN4CCN(C)CC4)cc3)c3ccccc3)c2c1", "growth": "-14.9% (active)"}
{"molecule": "c1ccc2c(N3CCCCC3)ncnc2c1", "growth": "51.5% (inactive)"}
